# Source: ChEMBL document CHEMBL2218924, “A broad activity screen in support of a chemogenomic map for kinase signalling research and drug discovery” (Biochem J, 2013)
# Legend:
# [1] = biological target: Vascular endothelial growth factor receptor 3 (Homo sapiens) (UniProt P35916); details: at 10 µM
# [2] = biological target: Macrophage colony-stimulating factor 1 receptor (Homo sapiens) (UniProt P07333); details: at 1 µM
# [3] = biological target: Macrophage colony-stimulating factor 1 receptor (Homo sapiens) (UniProt P07333); details: at 10 µM
# [4] = biological target: Tyrosine-protein kinase Fyn (Homo sapiens) (UniProt P06241); details: at 1 µM
# [5] = biological target: Tyrosine-protein kinase Fyn (Homo sapiens) (UniProt P06241); details: at 10 µM
# [6] = biological target: T1, Mitogen-activated protein kinase kinase kinase kinase 2 (Homo sapiens) (UniProt Q12851); details: at 1 µM
# T1 sequence (whole entry): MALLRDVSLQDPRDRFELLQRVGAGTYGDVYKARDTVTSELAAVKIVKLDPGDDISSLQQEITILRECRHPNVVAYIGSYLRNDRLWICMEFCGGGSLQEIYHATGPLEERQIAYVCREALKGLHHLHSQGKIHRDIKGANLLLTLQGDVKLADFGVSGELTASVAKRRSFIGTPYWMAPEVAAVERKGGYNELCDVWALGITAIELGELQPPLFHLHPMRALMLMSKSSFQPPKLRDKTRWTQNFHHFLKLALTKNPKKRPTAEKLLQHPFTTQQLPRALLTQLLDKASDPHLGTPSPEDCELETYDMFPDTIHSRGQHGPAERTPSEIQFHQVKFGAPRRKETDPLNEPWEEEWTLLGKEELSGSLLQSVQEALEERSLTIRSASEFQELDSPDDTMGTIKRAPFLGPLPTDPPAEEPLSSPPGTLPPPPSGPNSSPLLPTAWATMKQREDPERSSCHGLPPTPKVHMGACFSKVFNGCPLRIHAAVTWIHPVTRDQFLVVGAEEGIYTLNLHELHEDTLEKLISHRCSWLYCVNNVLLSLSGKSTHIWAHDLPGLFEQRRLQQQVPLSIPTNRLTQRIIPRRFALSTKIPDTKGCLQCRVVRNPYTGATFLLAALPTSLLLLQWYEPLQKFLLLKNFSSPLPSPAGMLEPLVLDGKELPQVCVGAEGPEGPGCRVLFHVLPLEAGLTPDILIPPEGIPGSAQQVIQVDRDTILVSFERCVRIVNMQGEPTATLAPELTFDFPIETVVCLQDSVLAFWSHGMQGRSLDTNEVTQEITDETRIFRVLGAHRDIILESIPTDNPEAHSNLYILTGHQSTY
# [7] = biological target: T1, Mitogen-activated protein kinase kinase kinase kinase 2 (Homo sapiens); details: at 10 µM
# [8] = biological target: G protein-coupled receptor kinase 5 (Homo sapiens) (UniProt P34947); details: at 1 µM
# [9] = biological target: G protein-coupled receptor kinase 5 (Homo sapiens) (UniProt P34947); details: at 10 µM
# [10] = biological target: G protein-coupled receptor kinase 6 (Homo sapiens) (UniProt P43250); details: at 1 µM
# Sequence of G protein-coupled receptor kinase 6 (Homo sapiens) (P43250 whole entry, looked up): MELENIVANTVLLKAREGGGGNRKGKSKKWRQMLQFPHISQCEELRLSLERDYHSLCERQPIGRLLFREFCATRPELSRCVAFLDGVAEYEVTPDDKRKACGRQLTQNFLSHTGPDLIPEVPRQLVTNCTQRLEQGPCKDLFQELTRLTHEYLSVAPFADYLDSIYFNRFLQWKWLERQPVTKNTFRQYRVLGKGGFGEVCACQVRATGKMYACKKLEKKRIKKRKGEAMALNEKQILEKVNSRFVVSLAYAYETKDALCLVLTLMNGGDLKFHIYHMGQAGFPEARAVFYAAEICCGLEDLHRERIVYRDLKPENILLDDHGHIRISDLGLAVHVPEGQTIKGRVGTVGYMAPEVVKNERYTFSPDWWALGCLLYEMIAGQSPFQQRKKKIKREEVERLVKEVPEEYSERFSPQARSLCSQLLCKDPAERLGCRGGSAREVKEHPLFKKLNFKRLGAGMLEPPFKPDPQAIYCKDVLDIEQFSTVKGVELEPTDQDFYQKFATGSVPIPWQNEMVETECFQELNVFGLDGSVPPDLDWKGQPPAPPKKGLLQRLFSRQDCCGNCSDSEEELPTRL
# Sequence of Vascular endothelial growth factor receptor 3 (Homo sapiens) (P35916 whole entry): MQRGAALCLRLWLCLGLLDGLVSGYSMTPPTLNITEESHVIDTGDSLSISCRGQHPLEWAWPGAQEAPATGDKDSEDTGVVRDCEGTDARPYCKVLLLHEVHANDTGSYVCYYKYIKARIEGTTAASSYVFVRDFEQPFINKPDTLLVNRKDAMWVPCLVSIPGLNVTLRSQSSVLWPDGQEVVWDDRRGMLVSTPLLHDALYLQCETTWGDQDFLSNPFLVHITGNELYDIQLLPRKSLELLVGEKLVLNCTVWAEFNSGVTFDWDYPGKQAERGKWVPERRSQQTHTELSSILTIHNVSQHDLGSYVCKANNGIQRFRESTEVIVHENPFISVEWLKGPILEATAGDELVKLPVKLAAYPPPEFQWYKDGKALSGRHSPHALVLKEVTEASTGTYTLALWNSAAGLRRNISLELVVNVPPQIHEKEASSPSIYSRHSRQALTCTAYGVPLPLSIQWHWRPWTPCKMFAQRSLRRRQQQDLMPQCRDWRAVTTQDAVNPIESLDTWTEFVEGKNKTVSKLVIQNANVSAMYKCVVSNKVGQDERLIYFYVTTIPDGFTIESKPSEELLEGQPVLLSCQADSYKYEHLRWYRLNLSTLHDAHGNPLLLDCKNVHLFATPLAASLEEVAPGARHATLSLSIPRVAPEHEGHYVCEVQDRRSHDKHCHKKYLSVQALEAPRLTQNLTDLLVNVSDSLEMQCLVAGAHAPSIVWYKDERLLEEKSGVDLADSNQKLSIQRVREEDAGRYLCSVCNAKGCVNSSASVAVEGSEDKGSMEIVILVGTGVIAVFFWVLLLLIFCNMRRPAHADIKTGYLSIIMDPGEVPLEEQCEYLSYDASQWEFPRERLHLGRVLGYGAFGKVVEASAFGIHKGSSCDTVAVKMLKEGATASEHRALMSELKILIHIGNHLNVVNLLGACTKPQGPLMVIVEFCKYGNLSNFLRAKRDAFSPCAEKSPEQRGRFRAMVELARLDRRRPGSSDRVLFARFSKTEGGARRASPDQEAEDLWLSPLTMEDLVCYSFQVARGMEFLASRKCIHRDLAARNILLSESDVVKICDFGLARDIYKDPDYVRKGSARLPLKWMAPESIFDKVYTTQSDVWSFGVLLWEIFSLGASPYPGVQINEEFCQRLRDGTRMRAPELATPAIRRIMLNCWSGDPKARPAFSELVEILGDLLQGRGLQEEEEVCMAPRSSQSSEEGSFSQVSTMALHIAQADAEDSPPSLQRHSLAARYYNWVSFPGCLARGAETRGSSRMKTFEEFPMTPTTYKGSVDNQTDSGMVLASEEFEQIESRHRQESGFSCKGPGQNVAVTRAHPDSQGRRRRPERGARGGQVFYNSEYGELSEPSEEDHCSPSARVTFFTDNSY
# Sequence of G protein-coupled receptor kinase 5 (Homo sapiens) (P34947 whole entry, looked up): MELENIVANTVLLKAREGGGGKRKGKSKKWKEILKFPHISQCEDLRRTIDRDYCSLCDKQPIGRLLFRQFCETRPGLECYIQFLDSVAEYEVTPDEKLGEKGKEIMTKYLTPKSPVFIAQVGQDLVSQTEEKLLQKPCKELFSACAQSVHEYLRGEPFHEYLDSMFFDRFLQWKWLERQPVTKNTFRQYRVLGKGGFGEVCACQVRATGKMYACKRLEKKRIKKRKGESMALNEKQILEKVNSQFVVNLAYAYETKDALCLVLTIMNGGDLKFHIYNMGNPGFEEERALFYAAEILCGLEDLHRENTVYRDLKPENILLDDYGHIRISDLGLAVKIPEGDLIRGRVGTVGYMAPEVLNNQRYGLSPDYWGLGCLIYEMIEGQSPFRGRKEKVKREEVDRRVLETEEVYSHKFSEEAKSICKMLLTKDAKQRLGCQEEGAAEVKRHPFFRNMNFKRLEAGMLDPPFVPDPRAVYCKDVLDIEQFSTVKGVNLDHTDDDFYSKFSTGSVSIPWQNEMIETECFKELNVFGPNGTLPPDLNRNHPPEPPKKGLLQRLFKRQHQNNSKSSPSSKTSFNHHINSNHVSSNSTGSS
# Sequence of Tyrosine-protein kinase Fyn (Homo sapiens) (P06241 2-537 limits assumed): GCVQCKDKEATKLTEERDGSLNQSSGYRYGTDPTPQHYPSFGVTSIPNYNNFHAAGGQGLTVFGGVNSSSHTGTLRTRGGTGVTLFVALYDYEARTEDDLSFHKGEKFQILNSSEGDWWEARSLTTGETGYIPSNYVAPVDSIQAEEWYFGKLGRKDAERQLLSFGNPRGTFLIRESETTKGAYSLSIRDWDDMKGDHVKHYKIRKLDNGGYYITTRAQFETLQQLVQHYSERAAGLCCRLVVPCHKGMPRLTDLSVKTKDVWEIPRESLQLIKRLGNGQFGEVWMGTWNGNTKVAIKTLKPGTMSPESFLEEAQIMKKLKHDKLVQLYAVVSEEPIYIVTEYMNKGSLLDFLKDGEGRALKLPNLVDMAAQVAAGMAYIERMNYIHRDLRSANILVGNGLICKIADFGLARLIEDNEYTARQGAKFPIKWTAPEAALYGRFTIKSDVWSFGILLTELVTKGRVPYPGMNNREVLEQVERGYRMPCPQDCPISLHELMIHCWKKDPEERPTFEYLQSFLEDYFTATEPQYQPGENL
# Sequence of Macrophage colony-stimulating factor 1 receptor (Homo sapiens) (P07333 whole entry): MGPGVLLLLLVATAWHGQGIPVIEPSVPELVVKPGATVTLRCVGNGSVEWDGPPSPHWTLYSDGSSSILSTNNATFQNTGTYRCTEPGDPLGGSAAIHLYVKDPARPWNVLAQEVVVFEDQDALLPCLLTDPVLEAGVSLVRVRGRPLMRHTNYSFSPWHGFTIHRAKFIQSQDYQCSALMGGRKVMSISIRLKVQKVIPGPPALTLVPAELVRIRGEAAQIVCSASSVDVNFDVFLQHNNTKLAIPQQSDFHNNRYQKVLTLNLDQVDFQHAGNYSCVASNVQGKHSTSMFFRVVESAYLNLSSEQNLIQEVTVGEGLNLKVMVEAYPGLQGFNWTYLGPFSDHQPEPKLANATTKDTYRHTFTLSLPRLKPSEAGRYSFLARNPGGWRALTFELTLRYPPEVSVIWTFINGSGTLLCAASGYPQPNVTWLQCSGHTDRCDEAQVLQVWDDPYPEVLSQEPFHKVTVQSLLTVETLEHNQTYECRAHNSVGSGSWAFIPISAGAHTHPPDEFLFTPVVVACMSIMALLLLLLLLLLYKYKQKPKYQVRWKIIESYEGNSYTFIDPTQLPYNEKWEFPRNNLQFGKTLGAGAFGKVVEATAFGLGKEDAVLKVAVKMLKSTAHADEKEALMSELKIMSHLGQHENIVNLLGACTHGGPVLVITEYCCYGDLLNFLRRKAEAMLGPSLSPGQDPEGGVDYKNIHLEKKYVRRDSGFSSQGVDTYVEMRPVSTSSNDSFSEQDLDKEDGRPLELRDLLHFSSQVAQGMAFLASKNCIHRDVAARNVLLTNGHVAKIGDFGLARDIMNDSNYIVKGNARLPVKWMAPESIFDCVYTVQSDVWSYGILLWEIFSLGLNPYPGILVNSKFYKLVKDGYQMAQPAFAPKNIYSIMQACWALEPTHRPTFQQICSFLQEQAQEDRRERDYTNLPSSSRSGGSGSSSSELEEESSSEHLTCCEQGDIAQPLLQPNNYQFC
smiles,measurement,setting,value
CCn1cnc2c(Nc3cccc(Cl)c3)nc(N[C@@H]3CCCC[C@@H]3N)nc21,residual activity,[1],2%
same,residual activity,[2],54%
same,residual activity,[3],11%
same,residual activity,[4],8%
same,residual activity,[5],0%
same,residual activity,[6],43%
same,residual activity,[7],7%
same,residual activity,[8],96%
same,residual activity,[9],66%
same,residual activity,[10],91%
CC(C)(C)c1cc(C=C(C#N)C#N)cc(Br)c1O,residual activity,[1],83%
same,residual activity,[2],97%
same,residual activity,[3],76%
same,residual activity,[5],15%
same,residual activity,[6],113%
same,residual activity,[8],120%
same,residual activity,[9],100%
same,residual activity,[10],106%
CN[C@@H]1C[C@H]2O[C@@](C)([C@@H]1OC)n1c3ccccc3c3c4c(c5c6ccccc6n2c5c31)C(=O)NC4,residual activity,[7],0%
O=C1NC(=O)c2c1c1c3ccccc3n3c1c1c2c2ccccc2n1C1CCC3O1,residual activity,[1],2%
same,residual activity,[2],30%
same,residual activity,[3],26%
same,residual activity,[4],81%
same,residual activity,[5],75%
same,residual activity,[6],20%
same,residual activity,[7],10%
Nc1nc(Nc2ccc(S(N)(=O)=O)cc2)nn1C(=O)c1c(F)cccc1F,residual activity,[8],78%
O=C1Nc2ccc3ncsc3c2/C1=C/c1c[nH]cn1,residual activity,[1],0%
same,residual activity,[2],22%
same,residual activity,[3],3%
same,residual activity,[4],46%
same,residual activity,[5],12%
same,residual activity,[6],7%
same,residual activity,[7],1%
same,residual activity,[8],71%
same,residual activity,[9],25%
O=C1Cc2c([nH]c3ccc(Br)cc23)-c2ccccc2N1,residual activity,[8],95%
COc1ccc2c(c1)/C(=C/c1cnc[nH]1)C(=O)N2,residual activity,[2],41%
same,residual activity,[3],14%
same,residual activity,[4],67%
same,residual activity,[5],25%
same,residual activity,[6],23%
same,residual activity,[7],3%
COc1cc2ncnc(Nc3cccc(Cl)c3)c2cc1OC,residual activity,[8],108%
Cn1cnc2cc3c(Nc4cccc(Br)c4)ncnc3cc21,residual activity,[8],109%
same,residual activity,[10],97%
CO[C@H]1[C@@H](OC)C[C@H](C)[C@@H](OC)C2=CC(=O)C=C(NC(=O)/C(C)=C/C=C/[C@H](OC)[C@@H](OC(N)=O)/C(C)=C/[C@@H]1C)C2=O,residual activity,[8],70%
same,residual activity,[10],97%
O=C(CCCc1ccc(-c2ccccc2F)cc1)Nc1ccc(O)cc1,residual activity,[8],101%
same,residual activity,[10],101%
O=C1NC(=O)c2cc(Nc3ccc(F)cc3)c(Nc3ccc(F)cc3)cc21,residual activity,[8],104%
same,residual activity,[10],85%
O=Nc1c(-c2c(O)[nH]c3ccccc23)[nH]c2ccccc12,residual activity,[8],92%
same,residual activity,[10],81%
